This passage reports Potency results from PubChem BioAssay (NCATS).

Records with an inconclusive call do not appear. A call without a number means that no potency is given here. Activity calls are given as the source filed them. Calls come from the whole dose curve; tested in HEK293 reporter line.

The assay is described as follows: qHTS for Inhibitors of the Functional Ribonucleoprotein Complex (vRNP) of Lymphocytic Choriomeningitis Arenaviruses (LCMV): Viability assay - alamar blue signal for LCMV Primary Screen (AID 1347085). Note: nearly all actives have a fitted effect of over 80% in size. Particulars: alamar blue viability counter-screen, LCMV vRNP screen cells; series mostly up to 57.5 µM. On the technique in general: In qHTS, concentration-response curves come from the screen itself.
For `Cc1ncc([N+](=O)[O-])n1CC(O)CCl` (centres undefined), the Potency entry is “inactive”.

On to `O=C(O)CCc1nc2ccccc2[nH]1`, for which the Potency result is “inactive”.

Consider `CCCc1c2oc(C(=O)O)cc(=O)c2cc2c(=O)cc(C(=O)O)n(CC)c12`, for which the Potency result is “inactive”.

Take `CCn1cc(C(=O)O)c(=O)c2cnc(N3CCNCC3)nc21`: the Potency entry is “inactive”.

As for `Clc1cccc(Cl)c1NC1=NCCN1`, the Potency entry was “inactive”.

As to `CCC[C@@H]1C[C@@H](C(=O)N[C@@H]([C@H]2O[C@H](SC)[C@H](O)[C@@H](O)[C@H]2O)[C@@H](C)O)N(C)C1`, the Potency result is “inactive”.

Turning to `CC(=O)OCC(COC(C)=O)OC(C)=O`, the Potency result is “inactive”.

`COc1cc2c(Nc3ccc(Br)cc3F)ncnc2cc1OCC1CCN(C)CC1`: the Potency entry is “inactive”.

As to `CNCC(O)c1ccc(O)c(O)c1` (centres undefined), the Potency result is “inactive”.

In the case of `O=S(=O)(O)CCS`, the Potency entry is “inactive”.

In the case of `COc1ccc(-c2ccc3cc(C(=O)O)ccc3c2)cc1C12CC3CC(CC(C3)C1)C2`, the Potency entry is “inactive”.

On to `O=S(=O)(O)c1ccc(O)cc1`, for which the Potency entry was “inactive”.

For the compound `Cc1onc(-c2ccccc2)c1C(=O)Cl`, the Potency entry was “inactive”.

Regarding `CC(=O)[C@H]1CC[C@H]2[C@@H]3C=CC4=CC(=O)CC[C@@]4(C)[C@@H]3CC[C@]12C`, the Potency result is “inactive”.

In the case of `NC(Cc1ccc(Cl)cc1)C(=O)O` (centres undefined), the Potency entry was “inactive”.

For the compound `O=S(=O)(O)c1cc(I)c(O)c2ncccc12`, the Potency entry is “inactive”.

Regarding `CC(C)(C)NCC(O)c1cc(O)cc(O)c1` (centres undefined), the Potency result is “inactive”.

For the compound `O=C(O)CCC(=O)O`, the Potency result was “inactive”.

`CC(=O)NO`: the Potency result was “inactive”.

With `C/C(=N\O)c1ccc(OCC(=O)N2CCCCC2)cc1`, the Potency result was “inactive”.

Take `COc1cc(O)cc(O)c1`: the Potency result was “inactive”.

Take `COc1ccc2cccc(CCNC(C)=O)c2c1`: the Potency entry is “inactive”.

`O=C1CC[C@@H](C(=O)O)N1`: the Potency result was “inactive”.

Consider `CC(=O)OCC(=O)[C@H]1CC[C@H]2[C@@H]3CCC4=CC(=O)CC[C@]4(C)[C@H]3CC[C@]12C`, for which the Potency entry is “inactive”.
